PubChem BioAssay (NCATS)
Results filed as inconclusive are left out. Values without a mark were called inactive. The source made the active and inactive calls. Calls follow the shape of the dose curve; as a rule, active = well fitted inhibition curve with a large enough effect; inconclusive = small, poorly fitted or top-dose-only effect; inactive = no such curve, though single readings can be large or run the other way.

Experiment: Primary qHTS for small molecule stabilizers of the endoplasmic reticulum resident proteome: Secreted ER Calcium Modulated Protein (SERCaMP) assay (AID 1508630)
Details: SH-SY5Y GLuc-SERCaMP (Gaussia luciferase released on ER calcium loss) secretion, thapsigargin, luminescence; series mostly up to 38.4 µM; activity change, negative = inhibition: at the top concentration
Text: Assay Provider: Brandon K. Harvey Ph.D.
National Institute on Drug Abuse, National Institutes of Health, Baltimore, MD
Endoplasmic reticulum (ER) dysregulation is associated with human pathologies including neurodegenerative, cardiovascular, muscular, and diabetic conditions. Maintenance of ER calcium is critical for functions of the ER and its depletion can lead to loss of ER resident proteins, in a process termed exodosis. Therapeutic compounds capable of attenuating the redistribution of ER proteins under pathological conditions may slow or stop disease progression. To identify such compounds, we performed a quantitative high-throughput screen (qHTS) using the SERCaMP assay, which monitors secretion of ER resident proteins triggered by calcium depletion.
SERCaMP was initially developed as a reporter of ER calcium homeostasis using a Gaussia luciferase with a modified signal peptide and carboxy-terminus (GLuc-SERCaMP), modifications that confer secretion of the reporter in response to ER calcium depletion (Henderson et al., 2014). The assay was used to screen 9,501 compounds, including a collection of drugs approved by the FDA (US), EMA (EU), NHI (Japan), and HC (Canada) regulatory agencies (Huang et al., 2011). Since the SERCaMP reporter reflects the exodosis phenomenon (Trychta et al., 2018a), compounds identified in the screen have the potential to prevent exodosis by different mechanisms such as stabilizing ER calcium or augmenting ERS retrieval.
1. Henderson, M.J., Wires, E.S., Trychta, K.A., Richie, C.T., and Harvey, B.K. (2014). SERCaMP: a carboxy-terminal protein modification that enables monitoring of ER calcium homeostasis. Mol Biol Cell 25, 2828-2839.
2. Huang, R., Southall, N., Wang, Y., Yasgar, A., Shinn, P., Jadhav, A., Nguyen, D.T., and Austin, C.P. (2011). The NCGC pharmaceutical collection: a comprehensive resource of clinically approved drugs enabling repurposing and chemical genomics. Sci Transl Med 3, 80ps16.
3. Trychta, K.A., Back, S., Henderson, M.J., and Harvey, B.K. (2018a). KDEL Receptors Are Differentially Regulated to Maintain the ER Proteome under Calcium Deficiency. Cell Rep 25, 1829-1840 e1826.
SEQUENCE No. (1, 2, 3, etc.); […] (e.g., Cells, Incubation, Reagent, etc.); VALUE and DESCRIPTION.
1; Reagent; 5 uL; 1000 SH-SY5Y cells per wells
3; Compound; 23 nL; Control inhibitor / compound library
5; Reagent; 100 nM; Thapsigargin
7; Reagent; 1 uL; 0.5x coelenterazine
8; Detection; Luminescence; ViewLux imaging system
NOTES (numbers refer to sequence above)
1; SH-SY5Y human neuroblastoma cells stably expressing GLuc-SERCaMP (SH-SY5Y-GLuc-ASARTDL) cells were seeded in 1,536 well white tissue culture treated plates (Corning, Cat# 7464) in DMEM-high glucose-sodium pyruvate (ThermoFisher Scientific, Cat #10569) supplemented with 10% bovine growth serum (Hyclone), 10 U/ml penicillin (Gibco), 10 ug/ml streptomycin (Gibco), and 20 mM HEPES.
2; Assay plates were incubated for 5 hour at 37C in a humidified incubator containing 5% CO2.
3; qHTS libraries (23 nl, final concentrations of 1.53 uM, 7.67 uM, 38.3 uM) or controls (neutral control: DMSO, positive control: dantrolene) were added using a Kalypsis pin-tool Robotic System equipped with 1536 pinheads.
4; Cells were then incubated for 16 hours at 37C, 5% CO2.
5; Thapsigargin was added at 100 nM to deplete ER calcium stores.
6; Cells were incubated for 4 hour (37 °C, 5% CO2)
7; Gaussia luciferase in the medium was measured by adding 1 ul of 0.5x coelenterazine (final concentration 0.07x) prepared in Gaussia Luciferase Glow Assay Buffer (Pierce), without addition of the Cell Lysis Buffer Reagent.
8; Luminescence was measured using a ViewLux […] CCD imaging system (Perkin Elmer) equipped with clear filters. […] The same controls were also used for the calculation of the Z' factor, a measure of assay quality control, as previously described (Zhang et al., 1999). […]
% is scaled to controls: 0 for no effect and ±100 for the full control effect.

With C#C[C@]1(O)CC[C@H]2[C@H]3CCc4cc(OC)ccc4[C@H]3CC[C@@]21C as the molecule, how does the “activity change, negative = inhibition” value read?
Its value is 56.1%.

For O=C1NC(=O)C(c2cnc3ccccn23)=C1c1cn2c3c(cccc13)CN(C(=O)N1CCOCC1)CC2, which “activity change, negative = inhibition” value is on record?
Its value is 19.2%.

With CC(C)c1onc(-c2c(Cl)cccc2Cl)c1COc1ccc(C=Cc2cccc(C(=O)O)c2)c(Cl)c1 as the molecule, how does the “activity change, negative = inhibition” value read?
Its value is -16.5%.

With CCCCn1c(=O)n(Cc2ccccc2F)c(=O)c2[nH]c(Cc3ccc(NC(C)=O)cc3)nc21 as the molecule, how does the “activity change, negative = inhibition” value read?
Its value is 118%.

For Cc1ccc(NC(=O)c2cccc(N(C)C)c2)cc1NC(=O)c1ccc(O)cc1, which Potency is on record?
The Potency was “inactive”.

With CN1CCC(COc2cnc(-c3cccc(Cn4nc(-c5cccc(C#N)c5)ccc4=O)c3)nc2)CC1 as the molecule, how does the “activity change, negative = inhibition” value read?
The value was 147%.

For COC(=O)[C@H](c1ccccc1Cl)N1CCc2sccc2C1, which “activity change, negative = inhibition” value is on record?
The value was 141%.

With CCCCC(C=O)NC(=O)C(CC(C)C)NC(=O)OCc1ccccc1 (stereo not given) as the molecule, how does the “activity change, negative = inhibition” value read?
Its value is 13.1%.

For CO[C@@H]1C(N(C)C(=O)c2ccccc2)C[C@H]2O[C@]1(C)n1c3ccccc3c3c4c(c5c6ccccc6n2c5c31)C(=O)NC4=O (stereo not given in full), which “activity change, negative = inhibition” value is on record?
The value was 61.8%.

For CCCCC[C@H](O)C=C[C@H]1[C@H](O)CC(=O)[C@H]1CC=CCCCC(=O)O, which “activity change, negative = inhibition” value is on record?
The value was -25.6%.

For C[C@@H]1O[C@@H](O[C@H]2CC[C@@]3(C)[C@H](CC[C@@H]4[C@H]3C[C@@H](O)[C@]3(C)[C@@H](C5=CC(=O)OC5)CC[C@]43O)C2)C[C@H](O)[C@@H]1O[C@H]1C[C@H](O)[C@H](O[C@H]2C[C@H](O)[C@@H](O)[C@@H](C)O2)[C@H](C)O1 (stereo in doubt), which “activity change, negative = inhibition” value is on record?
The value was 57.7% [at 76.3 µM].

For COC1CCC(C(=O)c2ccc3nc4c(cc3c2)CCCO4)CC1 (stereo not given), which “activity change, negative = inhibition” value is on record?
The value was 0%.

Which “activity change, negative = inhibition” value does the source give for COc1nccc(-c2c(-c3ccc(F)cc3)ncn2C2CCNCC2)n1 here?
The value was 8.63%.

Which “activity change, negative = inhibition” value does the source give for CN1CCN(c2cccc(Nc3nc4c(-c5ccc(S(C)(=O)=O)cc5)cccn4n3)c2)CC1 here?
The value was 0%.

With NC(=O)c1nnn(Cc2cc(Cl)c(C(=O)c3ccc(Cl)cc3)c(Cl)c2)c1N as the molecule, how does the “activity change, negative = inhibition” value read?
Its value is 5.85%.

For CCc1cccc(CC)c1NC(=O)N1Cc2[nH]nc(NC(=O)c3ccc(N4CCN(C)CC4)cc3)c2C1, which “activity change, negative = inhibition” value is on record?
The value was 0%.

With COc1cc([C@@H]2c3cc4c(cc3[C@@H](O[C@@H]3O[C@@H]5CO[C@@H](C)O[C@@H]5[C@H](O)[C@@H]3O)[C@H]3COC(=O)[C@H]23)OCO4)cc(OC)c1O as the molecule, how does the Potency read?
The Potency was “inactive”.

With Clc1ccc(C2(c3ccc(-c4cn[nH]c4)cc3)CCNCC2)cc1 as the molecule, how does the “activity change, negative = inhibition” value read?
Its value is 315%.

Which “activity change, negative = inhibition” value does the source give for Cc1cccc(Nc2nc(N[C@@H]3CCCC[C@H]3N)ncc2C(N)=O)c1 here?
The value was 3.52%.

For CCOC(=O)c1c(CSc2ccccc2)n(C)c2cc(Br)c(O)c(CN(C)C)c12, which “activity change, negative = inhibition” value is on record?
The value was -28.6%.

For Cc1nc(NC(=O)N2CCC[C@@H]2C(N)=O)sc1-c1csc(C(C)(C)C)n1, which “activity change, negative = inhibition” value is on record?
The value was 71.3%.

Which “activity change, negative = inhibition” value does the source give for CN[C@@H]1CN(c2ccc3c(=O)c(C(=O)O)cn(-c4nccs4)c3n2)C[C@@H]1OC here?
The value was 43.6% [at 21.6 µM].

With N#CC1(c2cccc(C(=O)Nc3cc(Oc4ccc5nc(NC(=O)C6CC6)sc5n4)ccc3F)c2Cl)CC1 as the molecule, how does the “activity change, negative = inhibition” value read?
Its value is 0%.

With OC(c1cc(C(F)(F)F)nc2c(C(F)(F)F)cccc12)C1CCCCN1 (stereo not given) as the molecule, how does the “activity change, negative = inhibition” value read?
The value was 179%.

With CC1CCN(c2cc(N3CCN(C)CC3)ccc2NC(=O)c2cc(C#N)c[nH]2)CC1 as the molecule, how does the “activity change, negative = inhibition” value read?
Its value is 77.2%.

With CCC[C@H](Nc1nc(-c2ccc(NC(=O)NCC)c(OC)c2)ncc1C)c1cccnc1 as the molecule, how does the “activity change, negative = inhibition” value read?
Its value is 75.9%.

Which “activity change, negative = inhibition” value does the source give for CCCCN(CCCC)CC(O)c1cc(Cl)cc2c1-c1ccc(Cl)cc1C2=Cc1ccc(Cl)cc1 (stereo not given) here?
Its value is -21.3%.

For Fc1ccc(CNc2ncnc3ccc(F)cc23)cc1, which “activity change, negative = inhibition” value is on record?
Its value is -5.39%.

With CN1CC(=O)N2C(Cc3c([nH]c4ccccc34)[C@H]2c2ccc3c(c2)OCO3)C1=O (stereo not given in full) as the molecule, how does the “activity change, negative = inhibition” value read?
Its value is 54.9%.

Which “activity change, negative = inhibition” value does the source give for CN1c2ccccc2C(=O)N2CCc3c([nH]c4ccccc34)C21 (stereo not given) here?
The value was 310%.

With COc1ccc2c(c1)CC[C@H]1[C@@H]2CC[C@]2(C)[C@@H](NCCCCCCN3C(=O)C=CC3=O)CC[C@H]12 as the molecule, how does the “activity change, negative = inhibition” value read?
The value was 138%.

With CCNC(=O)Nc1ccc(Oc2ncnc(N)c2C=NOC)cc1Cl as the molecule, how does the “activity change, negative = inhibition” value read?
Its value is 48.4%.

For Oc1ccc(C=Cc2cc(O)cc(O)c2)cc1, which “activity change, negative = inhibition” value is on record?
The value was 17.5%.

With CCN1CCN(c2ccc(Nc3cc(N(C)C(=O)Nc4c(Cl)c(OC)cc(OC)c4Cl)ncn3)cc2)CC1 as the molecule, how does the “activity change, negative = inhibition” value read?
Its value is -17.8%.

For CN1CCN2c3ncccc3Cc3ccccc3C2C1 (stereo not given), which “activity change, negative = inhibition” value is on record?
The value was 34.7%.

For CCOC(=O)N1c2ccc(C(F)(F)F)cc2[C@@H](N(Cc2cc(C(F)(F)F)cc(C(F)(F)F)c2)C(=O)OC)C[C@H]1CC, which “activity change, negative = inhibition” value is on record?
The value was 56.8%.

With O=C(c1ccc(F)c(F)c1Nc1ccc(I)cc1F)N1CC(O)([C@H]2CCCCN2)C1 as the molecule, how does the “activity change, negative = inhibition” value read?
The value was 196%.

Which “activity change, negative = inhibition” value does the source give for NS(=O)(=O)c1ccc(Nc2nc(OCC3CCCCC3)c3[nH]cnc3n2)cc1 here?
The value was 10.7%.

Which “activity change, negative = inhibition” value does the source give for CN(C)CCN(C)C(=O)c1ccc(NC(=O)Nc2ccc(-c3nc(N4CCOCC4)c4ccn(CC(F)(F)F)c4n3)cc2)cc1 here?
Its value is 122%.

Which “activity change, negative = inhibition” value does the source give for Cc1cnc(CNC(=O)c2c(=O)c3ccc(N4CCCN(C)CC4)nc3n3c2sc2ccccc23)cn1 here?
The value was 2.98% [at 21.6 µM].
